PMC5540273 (PLoS ONE, 2017)

Experiments:
Details in all cases: concentration: 1 μM, replicates: in singlicate; n = 1
NEK4 = test system: NEK4
NEK5 = test system: NEK5
NEK6 = test system: NEK6
NEK7 = test system: NEK7
NEK9 = test system: NEK9
NIK = test system: T1, NIK
T1 construct: gene MAP3K14

NIM1 = test system: T2, NIM1
T2 construct: gene MGC42105

NLK = test system: NLK
OSR1 = test system: T3, OSR1
T3 construct: gene OXSR1

PAK1 = test system: PAK1
PAK2 = test system: PAK2
PAK3 = test system: PAK3
PAK4 = test system: PAK4
PAK6 = test system: PAK6
PAK7 = test system: PAK7
PCTK1 = test system: T4, PCTK1
T4 construct: gene CDK16

PCTK2 = test system: T5, PCTK2
T5 construct: gene CDK17

PCTK3 = test system: T6, PCTK3
T6 construct: gene CDK18

PDGFRA = test system: PDGFRA
PDGFRB = test system: PDGFRB
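Note: KINOMEscan kinase panel screen.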

Row | Structure (SMILES) | %Inh (NEK4) | %Inh (NEK5) | %Inh (NEK6) | %Inh (NEK7) | %Inh (NEK9) | %Inh (NIK) | %Inh (NIM1) | %Inh (NLK) | %Inh (OSR1) | %Inh (PAK1) | %Inh (PAK2) | %Inh (PAK3) | %Inh (PAK4) | %Inh (PAK6) | %Inh (PAK7) | %Inh (PCTK1) | %Inh (PCTK2) | %Inh (PCTK3) | %Inh (PDGFRA) | %Inh (PDGFRB)
1 | CCC(=O)c1c(-c2ccccc2)c2cc(Cl)ccc2c(=O)n1Cc1ccc(C(=O)O)cc1 | 0% | 0% | 0% | 0% | 0% | 0% | 0% | 0% | 0% | 0% | 0% | 0% | 0% | 0% | 0% | 0% | 0% | 0% | 19% | 58%
2 | COc1cccc(C2=C(N(C)c3ccccc3)C(=O)NC2=O)c1 [SB-334865] | 0% | 0% | 0% | 0% | 0% | 100% | 21% | 29% | 0% | 1% | 0% | 1% | 0% | 0% | 0% | 0% | 0% | 0% | 0% | 7%
3 | Fc1cccc(CSc2nnc(-c3ccc4c(c3)CCO4)o2)c1 | 20% | 6% | 10% | 13% | 12% | 0% | 0% | 0% | 3% | 28% | 62% | 19% | 23% | 35% | 5% | 18% | 1% | 0% | 26% | 0%
4 | Cc1ccccc1COc1cc(-n2cnc3cc(Cl)ccc32)sc1C(N)=O [GW813349] | 0% | 6% | 0% | 4% | 0% | 9% | 5% | 0% | 0% | 0% | 0% | 0% | 0% | 1% | 0% | 15% | 0% | 0% | 1% | 0%
5 | COc1ccc(Nc2nccc(N3CCC(NS(=O)(=O)c4ccc(NC(C)=O)cc4)C3)n2)cc1 (centres unmarked) [GSK1379729] | 3% | 33% | 11% | 3% | 5% | 17% | 11% | 13% | 20% | 6% | 0% | 7% | 0% | 0% | 0% | 0% | 0% | 6% | 23% | 15%
6 | COc1cc2nccc(Nc3cccc(Oc4ccccc4)c3)c2cc1OC.Cl [GW284543] | 3% | 0% | 0% | 11% | 27% | 37% | 19% | 24% | 4% | 0% | 0% | 0% | 0% | 0% | 4% | 4% | 0% | 2% | 22% | 26%
7 | COc1cccc(-n2cnc3c(N)ncnc32)c1 [SKF-97416] | 0% | 8% | 8% | 0% | 0% | 27% | 61% | 0% | 24% | 20% | 53% | 0% | 18% | 18% | 1% | 15% | 0% | 6% | 42% | 4%
8 | OCCCNc1nccc(-c2c(-c3cccc(C(F)(F)F)c3)nn3cc(C(F)(F)F)ccc23)n1 [GW630813] | 0% | 5% | 0% | 0% | 1% | 0% | 0% | 92.7% | 0% | 0% | 0% | 3% | 0% | 0% | 12% | 11% | 0% | 19% | 0% | 6%
9 | CCC(=O)c1c(-c2ccccc2)c2cc(Cl)ccc2c(=O)n1Cc1cc(C(=O)NC2CC2)n(C)n1 | 16% | 0% | 8% | 0% | 0% | 0% | 1% | 0% | 0% | 20% | 16% | 11% | 0% | 4% | 0% | 1% | 6% | 0% | 15% | 77%
10 | O=C(Nc1n[nH]c2nc(-c3ccccc3)c(Br)cc12)C1CC1 [SB-708998] | 3% | 2% | 0% | 0% | 3% | 31% | 9% | 33% | 11% | 10% | 10% | 9% | 0% | 0% | 0% | 0% | 0% | 0% | 20% | 93.7%
11 | O=c1cc(N2CCOCC2)nc2n(Cc3ccc(F)c(Cl)c3)ccn12 [GSK2297099] | 0% | 9% | 0% | 61% | 64% | 0% | 17% | 14% | 6% | 5% | 5% | 0% | 0% | 13% | 11% | 6% | 10% | 2% | 7% | 17%
12 | CCCC(=O)Nc1n[nH]c2ncc(-c3cccc4ccccc34)cc12 [SB-642057] | 0% | 9% | 0% | 0% | 0% | 11% | 28% | 24% | 0% | 4% | 5% | 0% | 0% | 0% | 0% | 27% | 35% | 34% | 0% | 12%
13 | CCC(=O)c1c(-c2ccccc2)c2cc(Cl)ccc2c(=O)n1Cc1cc(S(C)(=O)=O)n(CC(N)=O)n1 | 0% | 0% | 0% | 0% | 0% | 0% | 14% | 0% | 0% | 32% | 5% | 0% | 5% | 1% | 0% | 0% | 0% | 13% | 0% | 10%
14 | Nc1nccc2scc(-c3ccc4c(c3)CCN4C(=O)Cc3ccccc3)c12 [GSK2576924] | 0% | 14% | 0% | 0% | 18% | 23% | 8% | 0% | 7% | 18% | 0% | 55% | 0% | 0% | 30% | 0% | 9% | 17% | 4% | 43%
15 | COc1cc(Nc2ccnc3ccc(C(F)(F)F)cc23)cc(OC)c1OC [GW577382] | 5% | 13% | 2% | 3% | 13% | 0% | 85% | 73% | 14% | 0% | 0% | 31% | 4% | 0% | 7% | 0% | 0% | 7% | 0% | 36%
16 | COc1cc(OC)cc(-c2cc3cnc(N)nc3nc2NC(=O)NC(C)(C)C)c1 | 0% | 0% | 0% | 1% | 0% | 1% | 0% | 0% | 0% | 0% | 0% | 0% | 0% | 0% | 9% | 0% | 0% | 0% | 0% | 0%
17 | Cc1nc(N(C)[C@H]2CN(C(=O)CC#N)CC[C@H]2C)c2cc[nH]c2n1 | 4% | 11% | 7% | 0% | 0% | 0% | 0% | 7% | 0% | 0% | 0% | 0% | 0% | 2% | 15% | 0% | 0% | 0% | 0% | 0%
18 | Nc1ncnc2c1ncn2-c1cccc2ccccc12 [SKF-97184] | 0% | 0% | 0% | 0% | 0% | 2% | 13% | 0% | 0% | 3% | 56% | 0% | 0% | 0% | 0% | 0% | 100% | 10% | 0% | 7%
19 | O=C(Nc1ccc2c(c1)OCO2)NC1CCN(c2ccnc(NCc3ccc(F)cc3)n2)CC1 [GSK1379859] | 23% | 17% | 0% | 0% | 11% | 12% | 0% | 11% | 3% | 0% | 0% | 14% | 0% | 0% | 0% | 0% | 0% | 0% | 0% | 12%
20 | COc1cc2ncn(-c3cc(OCc4ccncc4)c(C(N)=O)s3)c2cc1OC [GSK336313] | 0% | 23% | 0% | 0% | 15% | 0% | 0% | 11% | 31% | 16% | 3% | 0% | 0% | 4% | 0% | 9% | 0% | 18% | 0% | 27%
21 | CCc1nc(-c2cccc(C)c2)c(-c2ccncc2)s1 | 0% | 0% | 3% | 0% | 0% | 0% | 0% | 81% | 0% | 28% | 16% | 0% | 15% | 3% | 0% | 0% | 1% | 2% | 0% | 70%
22 | Cl.NS(=O)(=O)c1cccc(Nc2cc(-c3ccc(F)cc3)n[nH]2)c1 [GW824645] | 0% | 0% | 0% | 0% | 0% | 45% | 3% | 0% | 0% | 4% | 26% | 0% | 0% | 4% | 0% | 0% | 13% | 5% | 75% | 96.1%
